This is a sample that favours compounds with a hit; in the whole collection about 10% have one here.
CCT modulator: modulators of cytosolic chaperonin (CCT/TRiC) activity | purified chaperonin ATPase assay, HTRF ADP detection, 30 min | activity change, % (concentration not given with the values), hits read low | hit rate 0.3% among 360,000 | AID 651819; in the data active = activity change below about -30%
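We incubate TRiC, 40 or 20 nM final, with library compounds at 76 uM and 10 uM ATP for 30 min at 37 °C. ADP formed is detected with Transcreener HTRF reagents after 30 min at room temperature.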
G9a block: inhibitors of human histone lysine methyltransferase G9a; Q96KQ7; G9a H3K9 monomethylation, AlphaScreen, 2 h; Potency, µM (doses to about 102 µM), hits mostly inhibitors; hit rate 8.8% among 350,000; AID 504332; note: nearly all actives have a fitted effect of over 75% in size
Target sequence (Q96KQ7 913-1193 limits assumed): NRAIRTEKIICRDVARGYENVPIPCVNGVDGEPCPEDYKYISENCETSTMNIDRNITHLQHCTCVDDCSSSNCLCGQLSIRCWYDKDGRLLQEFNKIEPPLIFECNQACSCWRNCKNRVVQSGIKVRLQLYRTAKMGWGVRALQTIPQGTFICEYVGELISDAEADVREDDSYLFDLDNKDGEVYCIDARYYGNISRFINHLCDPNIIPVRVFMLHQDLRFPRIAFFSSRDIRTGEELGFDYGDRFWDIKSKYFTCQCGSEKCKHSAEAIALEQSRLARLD
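Methyltransferase reactions run at room temperature for 2 h (20 nM enzyme, 500 nM biotin-H3K9 peptide, 20 uM SAM) after a 15 min compound preincubation; product detected by AlphaScreen beads and anti-H3K9me1 antibody.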
VDR inh: inhibitors of human vitamin D receptor; AID 504847; Potency, µM, most hits filed as inhibitors; VDR-SRC2-3 peptide fluorescence polarization, 2 h; hit rate 0.93% among 400,000
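Two reagent solutions held at 4 deg C in the dark were dispensed, compounds pinned at 23 nl, and the mixture incubated 2 h at room temperature. Read-out: fluorescence polarization of VDR–SRC2-3 peptide binding.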
PLK1 PBD inh: inhibitors of human PLK1 polo-box domain binding. P53350. Plk1 PBD binding of FITC phosphopeptide, fluorescence polarization. Potency, µM, most hits filed as inhibitors. hit rate 2.8% among 360,000. AID 720504; note: series mostly up to about 57 µM; nearly all actives have a fitted effect of over 65% in size
Sfp inh: blocks B. subtilis Sfp PPTase activity. Q9F4F7. Biochemical Sfp PPTase activity, qHTS. Potency, µM, actives largely listed as inhibitors. hit rate 3.5% among 310,000. AID 1490;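 note: the enzyme is Sfp with the accession as filed and its product quenches rhodamine fluorescence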
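After 15 min at room temperature with compound, 15 nM Sfp received 5 uM rhodamine-CoA plus 12.5 uM BHQ-2-ybbR (50 mM Hepes pH 7.6, 10 mM MgCl2). Rate came from the fluorescence difference over 30 min, ex 525/em 598 nm.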
Mm-Cpn inhibitor: M. maripaludis TRiC chaperonin inhibition; purified Mm-Cpn ATPase, ADP Transcreener TR-FRET; Potency, µM (titrated, usually from 76.9 µM), actives largely listed as inhibitors; hit rate 0.031% among 330,000; note: nearly all actives have a fitted effect of over 80% in size
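25 nM Mm-CPN + cpd, 10 min 37°C; + 10 uM ATP, 30 min 37°C; buffer 30 mM Tris pH 7.4, 100 mM KCl, 5 mM MgCl2, 1 mM DTT; Transcreener ADP HTRF detection 30 min RT.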
Large screens that a line does not name were inactive. Unless noted, calls come from the whole dose curve; as a rule, active = well fitted curve in the direction sought with a large enough effect; inconclusive = small, poorly fitted or top-dose-only effect, or another doubt; inactive = no such curve, though single readings can be large; an effect the other way counts as inactive or inconclusive.

Cc1nnc(N2C(=O)C(=O)/C(=C(/O)c3ccc4c(c3)OCCO4)C2c2cccc([N+](=O)[O-])c2)s1 (stereo unspecified)	none (no result: G9a block, VDR inh, Sfp inh, Mm-Cpn inhibitor)
Cc1cc(C)n(C(=O)CNC(=O)Cc2ccccc2)n1	none
COCCn1c(SCC(=O)Nc2ccc(F)c(Cl)c2)nc2c(oc3ccccc32)c1=O	none (no result: CCT modulator, PLK1 PBD inh, Sfp inh, Mm-Cpn inhibitor)
CCOC(=O)Nc1sc2c(c1C(=O)OCC)CCC2	Sfp inh 39.8µM
O=C(Cn1cncn1)N1CCN(c2ccc(F)cc2)CC1	none (no result: G9a block)
COc1ccc(Cl)cc1NC(=S)NCc1ccc(S(N)(=O)=O)cc1	none
Cc1ccc(C)c(N2CCN(C(=O)c3ccc4nsnc4c3)CC2)c1	none
C#CCOCCOCCOCCNc1nc(N2CCN(C(=O)[C@H](Cc3ccc(O)cc3)n3cc([C@@H](N)C(C)CC)nn3)CC2)nc(N2CCN(C(=O)[C@H](Cc3cc4ccccc4[nH]3)n3cc([C@@H](N)CC(C)C)nn3)CC2)n1 (stereo partly specified)	G9a block inconclusive, Sfp inh 50.1µM (no result: Mm-Cpn inhibitor)
COC(=O)c1cccc(NC(=O)C(C)(C)C)c1	none (no result: G9a block)
CCc1c(C)sc(NC(=O)CC#N)c1C#N	PLK1 PBD inh inconclusive, Sfp inh 31.6µM
Cn1c(-c2ccccc2)c(CCO)c2ccccc21	G9a block inconclusive, PLK1 PBD inh 27µM
COC(=O)c1ccc(NC(=O)CSCC(=O)OCC(=O)c2ccc(Br)cc2)cc1	G9a block 10µM
O=C(Nc1ccc(OCC(=O)N2CCC(Cc3ccccc3)CC2)cc1)c1ccco1	Sfp inh 89µM
CCNC(=O)Cc1ccc(NC(=O)N2CCCCc3ccccc32)cc1	none (no result: CCT modulator, PLK1 PBD inh, Sfp inh, Mm-Cpn inhibitor)
O=C(Cc1ccc(Br)cc1)N/N=C/c1ccc(-c2cccc(C(=O)O)c2)o1	G9a block inconclusive
CCc1c(C)sc(NC(=O)Cn2nc(C(F)(F)F)c3c2CCCC3)c1C#N	G9a block 14.1µM, PLK1 PBD inh 21.2µM, Sfp inh 39.8µM
O=S(=O)(Cc1ccccc1)c1nnnn1-c1ccccc1	VDR inh 35µM (no result: CCT modulator, G9a block, PLK1 PBD inh, Mm-Cpn inhibitor)
CC1=C(C#N)C(NC(=O)c2ccccc2)(C(F)(F)F)C(=O)N1 (stereo unspecified)	none (no result: CCT modulator, PLK1 PBD inh, Sfp inh, Mm-Cpn inhibitor)
Cc1ccc(-n2ncc3c(N4CCCCCC4)ncnc32)cc1	none (no result: CCT modulator, PLK1 PBD inh, Sfp inh, Mm-Cpn inhibitor)
COc1cc2c(cc1OC)C1=C(C#N)CCC(=NC(=O)c3ccc(Cl)cc3)N1CC2	none
O=C(CN1CCc2ccccc21)NC(=O)NCc1ccccc1	G9a block 31.6µM, PLK1 PBD inh 26.7µM
CC1CCC(=C(C#N)c2nc(-c3cc4ccccc4oc3=O)cs2)CC1 (stereo unspecified)	PLK1 PBD inh 27µM
Cc1cccc(C(=O)Nc2cccc(OC(=O)c3cccc(C)c3)c2)c1	none
O=c1[nH]c2c(s1)C=Nc1ccccc1N2	PLK1 PBD inh 13µM
COc1ccc(/C=C2\CN(Cc3ccccc3)C/C(=C\c3ccc(OC)c(O)c3)C2=O)cc1O	G9a block 45µM, VDR inh inconclusive
COc1ccc(-c2noc(CN3CCN(C(=O)c4cccs4)CC3)n2)c(OC)c1OC	PLK1 PBD inh 21.2µM
O=C(CN1CCN(Cc2ccccc2)CC1)c1ccccc1	G9a block 79µM
COc1ccc(N2CCN(Cc3cc(=O)c(OCC(=O)NC4CCCC4)co3)CC2)cc1	G9a block 56.2µM (no result: Sfp inh)
CNC(=O)c1cc2cccc(OC)c2oc1=O	none
O=C(CCCCn1c(=O)c2ccccc2n(CC(=O)Nc2cccc(F)c2)c1=O)NCc1ccccc1Cl	none (no result: CCT modulator, PLK1 PBD inh, Sfp inh, Mm-Cpn inhibitor)
Nc1c(-c2nc(-c3ccncc3)no2)nnn1CC(=O)Nc1ccccc1	none (no result: CCT modulator, PLK1 PBD inh, Sfp inh, Mm-Cpn inhibitor)
Cc1csc(SCC(=O)NC(=O)NC2CCCC2)n1	G9a block 44.7µM
Cc1ccc(S(=O)(=O)N/N=C2/CC(c3ccccc3)Oc3ccccc32)cc1[N+](=O)[O-] (stereo unspecified)	G9a block 40µM, PLK1 PBD inh 12µM
CCOC(=O)c1cccc(NC(=O)CCc2c(C)nn(-c3ccc(N4CCCC4)nn3)c2C)c1	none (no result: CCT modulator, PLK1 PBD inh, Sfp inh, Mm-Cpn inhibitor)
CC(C)(C)c1ccc(C(=O)NCC(c2ccco2)S(=O)(=O)c2ccccc2)cc1 (stereo unspecified)	none (no result: CCT modulator, PLK1 PBD inh, Sfp inh, Mm-Cpn inhibitor)
Nc1nc(CN2CCN(c3cccc(Cl)c3)CC2)nc(N2CCCc3ccccc32)n1	none

High-throughput results (PubChem BioAssay)
